SKOV3 invasion: blocks SKOV3ip1 adhesion and invasion in omental model; SKOV3ip1-GFP adhesion/invasion on 3D omental model, fluorescence; 46,000 compounds, 0.1% hits; Potency, µM (highest dose often 45.8 µM), most hits filed as inhibitors; note: nearly all actives have a fitted effect of over 65% in size
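qHTS, 4-pt dose (0.36-46 umol/L); SKOV3ip1-GFP, 1,200 cells/well, no FBS; primary omental fibroblast/mesothelial co-culture 48 h pre-grown; 2 h RT + 16 h 37 C; PBS wash, 4% PFA; GFP count 488/509 nm.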
pS6 MEF inh: inhibitors of mTORC1 signaling in Tsc2-/- p53-/- MEF cells | Tsc2-/- p53-/- MEF, phospho-rpS6 immunofluorescence/PI, 24 h | 44,000 compounds, 0.78% hits | Potency, µM (series often up to 38.3 µM), usual class: inhibitors; note: nearly all actives have a fitted effect of over 50% in size
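Tsc2-/-, p53-/- mouse embryonic fibroblasts (empty-vector line) exposed to compound 24 hrs at 37 C, fixed, immunostained for phospho-rpS6 and counterstained with propidium iodide. Acumen laser scanning gives % positive cells from Alexa 488/PI ratio, thresholded using 7.5 nM rapamycin; PI count gives viability.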
p53null 39C tox: kills p53 null cells at the nonpermissive temperature | H1299 p53-null (neo) cells, 39C, ATPlite viability, 24 h | Potency, µM (titrated, usually from 46.1 µM), usual class: cytotoxic | 55,000 compounds, 0.97% hits; note: nearly all actives have a fitted effect of over 50% in size
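H1299 lung cancer cells, p53-null (H1299-neo) or expressing p53 A138V (H1299-p53A138V), were plated overnight at 37C, then exposed to compounds at up to 46 uM for 24 hr at 39C. Viability was read by ATP-based luminescence.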
PMP22 txn: modulators of PMP22 gene transcription in S16 Schwann cells. Potency, µM (doses to about 57.5 µM), hits mostly inhibitors. S16 Pmp22-F2sN Schwann cells, FLuc/NLuc coincidence luminescence, 24 h. 43,000 compounds, 2% hits; active = clear falling dose curves in both reporters; inconclusive = both reporters move, but less clearly or upward; inactive = either reporter flat; the % is the NLuc reporter signal
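Reporter cells (S16 Pmp22-F2sN, 500–1,000 per well) exposed to compounds for 24 h, 37C, 5% CO2; lysis with FLuc read after 10 min, then Stop&Glo and NLuc read after 10 min.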
S16 viability: S16 Schwann cell cytotoxicity | Potency, µM (top dose mostly 57.5 µM), hits mostly cytotoxic | 43,000 compounds, 0.48% hits | S16 Pmp22-F2sN Schwann cells viability, CellTiter-Glo, 24 h; note: nearly all actives have a fitted effect of over 65% in size
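S16 Pmp22-F2sN Schwann cells (500-1,000/well) in phenol-red-free DMEM with 10% FBS received 23 nL compound by pin tool for 24 h at 37 °C. Viability was then read as CellTiter-Glo luminescence after 15 min at room temperature.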
p53null 32C kill: p53 null cell cytotoxicity, permissive temperature. 55,000 compounds, 0.62% hits. Potency, µM (highest dose often 46.1 µM), actives largely listed as cytotoxic. AID 903. H1299-neo p53 null cells, ATP luminescence, 24 h, 32C; note: nearly all actives have a fitted effect of over 55% in size
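We seeded p53-null H1299-neo cells, incubated them overnight at 37C, and added compounds across a range up to 46 uM. After 24 hours at 32C, ATP reagent was applied for 20 min at room temperature and luminescence recorded.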
NLuc sat counter: NanoLuc enzyme inhibition artifact for PMP22 screen. shares compounds with PMP22 txn. Secreted NLuc enzyme (filtered S16 cell medium), Nano-Glo luminescence. Potency, µM (top dose mostly 57.5 µM), usual class: inhibitors. 690 compounds, 4% hits. AID 1508638
NLuc Km ctr: counter-screen for PMP22 expression modulators: NanoLuc inhibition at Km; shares compounds with PMP22 txn; secreted NLuc enzyme, coelenterazine luminescence, Km conditions; Potency, µM (series often up to 57.5 µM), most hits filed as inhibitors; 690 compounds, 5% hits
FLuc counter: counter-screen for PMP22 expression modulators: firefly luciferase inhibition | shares compounds with PMP22 txn | purified P. pyralis FLuc, luminescence, 10 min | Potency, µM (titrated, usually from 57.5 µM), actives largely listed as inhibitors | 690 tested, under 10 active | AID 1508640
Target sequence (P08659 whole entry, looked up): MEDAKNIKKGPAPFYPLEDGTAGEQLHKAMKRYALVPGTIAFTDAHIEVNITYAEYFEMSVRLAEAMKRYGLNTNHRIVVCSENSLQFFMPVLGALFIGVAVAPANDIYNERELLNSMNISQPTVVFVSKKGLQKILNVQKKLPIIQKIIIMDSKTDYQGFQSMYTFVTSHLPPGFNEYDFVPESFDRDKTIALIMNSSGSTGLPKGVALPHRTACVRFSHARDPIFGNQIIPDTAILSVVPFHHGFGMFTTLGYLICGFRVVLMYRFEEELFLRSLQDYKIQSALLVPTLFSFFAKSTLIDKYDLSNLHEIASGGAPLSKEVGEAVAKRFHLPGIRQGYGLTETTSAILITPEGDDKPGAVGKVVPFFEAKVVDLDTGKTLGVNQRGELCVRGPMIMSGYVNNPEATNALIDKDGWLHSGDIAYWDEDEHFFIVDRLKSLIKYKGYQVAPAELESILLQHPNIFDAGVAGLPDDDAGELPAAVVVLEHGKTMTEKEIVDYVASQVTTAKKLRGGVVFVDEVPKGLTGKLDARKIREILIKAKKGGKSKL
S16 F2sN tox cnf: S16 Schwann cell cytotoxicity, confirmatory; 690 compounds, 7% hits; shares compounds with PMP22 txn; S16 Schwann cells viability, CellTiter-Glo ATP luminescence, 24 h; Potency, µM (doses to about 57.5 µM), usual class: cytotoxic
PMP22 txn conf: confirmation of modulators of PMP22 gene transcription in S16 cells; shares compounds with PMP22 txn; S16 Schwann cells Pmp22-F2sN, dual luciferase, 24 h; Potency, µM (series often up to 57.5 µM), usual class: inhibitors; 690 compounds, 22% hits; active = clear falling dose curves in both reporters; inconclusive = both reporters move, but less clearly or upward; inactive = either reporter flat; the % is the FLuc reporter signal
PMP22 prot conf: rat PMP22 protein level modulation, confirmatory. shares compounds with PMP22 txn. S16 Schwann cells Pmp22-HiBiT, luminescence, 48 h. Potency, µM (top dose mostly 27.9 µM), most hits filed as inhibitors. 95 tested, under 10 active
Target sequence (P25094 whole entry, looked up): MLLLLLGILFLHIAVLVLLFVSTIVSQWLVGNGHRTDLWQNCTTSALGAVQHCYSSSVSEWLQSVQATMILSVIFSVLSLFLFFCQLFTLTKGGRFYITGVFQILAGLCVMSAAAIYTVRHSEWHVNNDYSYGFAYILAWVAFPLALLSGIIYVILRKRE
A number is an active result; – = inactive; ? = inconclusive; · = not tested or not shown. Shown are actives, neighbours in structure and some others; about 3% of the full set was active somewhere. Unless noted, calls come from the whole dose curve; as a rule, active = well fitted curve in the direction sought with a large enough effect; inconclusive = small, poorly fitted or top-dose-only effect, or another doubt; inactive = no such curve, though single readings can be large; an effect the other way counts as inactive or inconclusive.

SMILES | SKOV3 invasion | pS6 MEF inh | p53null 39C tox | PMP22 txn | S16 viability | p53null 32C kill | NLuc sat counter | NLuc Km ctr | FLuc counter | S16 F2sN tox cnf | PMP22 txn conf | others
CCOc1ccc(CN2C(=O)C(=O)c3cccc(C)c32)cc1OC | – | – | 20µM | 11µM | – | – | ? | ? | – | – | ?
Cc1nc2cccnc2n1C1CCN(S(=O)(=O)c2ccc(C(C)C)cc2)CC1 | – | – | – | 17µM | ? | – | – | – | – | – | –
COc1ccc(C(=O)CC2(O)C(=O)Nc3c(Cl)ccc(Cl)c32)cc1 (stereo not given) | – | · | · | · | · | · | · | · | · | · | ·
CC(NC(=O)c1cccc(Nc2nc3ccccc3n3nnnc23)c1)c1ccccc1 (stereo not given) | – | – | – | 11µM | ? | – | – | – | – | 17µM | ?
CCn1c(-c2nonc2N)nc2cncc(CNC3CCNCC3)c21 | – | · | · | · | · | · | · | · | · | · | ·
O=C(c1ccc(F)cc1)N1CCC[C@H](c2nc(-c3ccc(F)cc3)no2)C1 | – | · | · | · | · | · | · | · | · | · | ·
CCN1CCN(CCCNC(=O)c2ccc3c(c2)sc2nc(-c4ccc(C)cc4)cn23)CC1 | – | – | – | 9.46µM | ? | – | 15.3µM | ? | 6.85µM | 19.3µM | 17.2µM
COc1ccc(NC(=O)Cn2c(=O)c3cccn3c3ccccc32)cc1 | – | – | – | – | – | – | · | · | · | · | ·
COCCCOc1cc(C[C@@H](C[C@H](N)[C@@H](O)C[C@H](C(=O)NCC(C)(C)C(N)=O)C(C)C)C(C)C)ccc1OC | – | · | · | · | · | · | · | · | · | · | ·
Cc1ccccc1S(=O)(=O)Cc1ccc(C(=O)NCc2ccccc2Cl)o1 | – | – | – | ? | – | – | – | – | ? | – | –
CCc1nnc(NC(=O)c2nc(S(C)(=O)=O)ncc2Cl)s1 | – | ? | – | 9.5µM | ? | – | ? | ? | – | ? | 14µM | PMP22 prot conf=?
CC(=O)OCC(=O)[C@@]1(O)CC[C@H]2[C@@H]3CCC4=CC(=O)C=C[C@]4(C)[C@@H]3[C@@H](O)C[C@@]21C | – | · | · | · | · | · | · | · | · | · | ·
COc1ccc(CNC(=O)c2nc(SCc3ccc(C)cc3)ncc2Cl)cc1 | – | – | – | ? | – | – | · | · | · | · | ·
Cc1cccc(OCC(=O)Nc2ccc3nc(SCc4ccccc4)sc3c2)c1 | – | – | ? | 16µM | – | – | – | – | – | – | ?
CCOc1ccccc1CNC(=O)CCn1c(=O)c2cccn2c2ccc(F)cc21 | – | ? | – | 14µM | – | – | – | – | – | – | ?
CC(=O)Nc1ccc(-c2nnc3n(Cc4ccc(C)cc4)c(=O)c4ccccc4n23)cc1 | – | – | – | – | ? | – | · | · | · | · | ·
CC(=O)c1ccc(N2CCN(C(=O)C3CCN(S(=O)(=O)c4c(C)noc4/C=C/c4ccc(C)cc4)CC3)CC2)cc1 | – | – | – | ? | – | – | – | – | – | – | –
COCCCn1c(=N)c(C(=O)NCc2ccco2)cc2c(=O)n3cccc(C)c3nc21 | – | – | – | 14µM | – | – | – | – | – | ? | ?
Cc1ccc(NC(=O)/C(C#N)=C/c2cc(C)n(-c3ccc(Br)cc3)c2C)cc1C | ? | – | – | 12µM | – | – | – | – | – | – | ?
Cc1ccc(NC(=O)CSc2nc3n[nH]c(C)c3c(=N)n2-c2ccccc2C)cc1C | – | – | – | 17µM | – | – | ? | ? | – | – | –
CCc1nn(CC(=O)Nc2ccc(NC(C)=O)cc2)c(=O)c2cc3sccc3n12 | – | – | – | – | – | – | · | · | · | · | ·
O=C(CCS(=O)(=O)c1nc(-c2cccs2)cc(C(F)(F)F)n1)Nc1ccc(F)c(Cl)c1 | ? | – | ? | 15µM | ? | – | – | ? | – | ? | 12.9µM | PMP22 prot conf=?
Cc1ccc(OC(=O)c2cc(-c3ccc(Cl)cc3)on2)c(C)c1 | – | – | – | – | – | – | · | · | · | · | ·
CC(=O)Nc1cccc(NC(=O)C(=O)NCCc2sc(-c3ccccc3)nc2C)c1 | – | ? | – | 2.47µM | – | – | – | ? | – | – | 3.64µM
CCOc1ccccc1CNS(=O)(=O)c1cc(-c2onc(C)c2C)ccc1OC | – | – | – | ? | ? | – | · | · | · | · | ·
SMILES | SKOV3 invasion | pS6 MEF inh | p53null 39C tox | PMP22 txn | S16 viability | p53null 32C kill | NLuc sat counter | NLuc Km ctr | FLuc counter | S16 F2sN tox cnf | PMP22 txn conf | others
CCOC(=O)c1ccccc1NC(=O)c1nn(C)c2c1COc1ccccc1-2 | – | – | – | 17µM | – | – | – | – | – | – | 18µM
CC1=C(C(=O)Nc2ccccc2)C(c2ccc(F)cc2)n2nc(SCc3cc(C)ccc3C)nc2N1 (stereo not given) | – | – | – | – | – | – | · | · | · | · | ·
NC(=O)Nc1cc(-c2cccc(F)c2)sc1C(=O)N[C@H]1CCCNC1 | – | · | · | · | · | · | · | · | · | · | ·
Cc1ccc(S(=O)(=O)c2nnn3c2nc(NC2CCCCCC2)c2sccc23)cc1C | – | – | – | 20µM | – | – | ? | – | – | – | 16µM | PMP22 prot conf=?
CN(C)c1ccc(C(=O)NCCCCCCC(=O)NO)cc1 | – | · | · | · | · | · | · | · | · | · | ·
Oc1ccc([C@@H]2Oc3ccc(O)cc3[C@@H]3CCC[C@@H]32)cc1 | – | · | · | · | · | · | · | · | · | · | ·
